Where a name gives a salt, the structure may show the parent alone.
What was measured:
Conditions in all cases: compound concentration in added solution (µM; 5 µl added to 20 µl cells): 10; 18 h
[1] = tested on: A431; assay: LBPA endosome anti-LBPA integrated intensity (sum per cell), Z-score; higher = more LBPA staining
Method in brief: (§1)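 Reported values are Z-scores from AcuityXpress normalisation of per-cell integrated LBPA or filipin staining. HeLa MZ or A431 cells (3,500/well in 20 µl) were seeded onto 5 µl of 10 µM compound solution in duplicate 384-well plates, incubated 18 h, fixed in 4% PFA, stained and imaged at 20×. MetaXpress segmentation measured the intensity over the whole cell or within LBPA endosomes.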

[2] = tested on: HeLa MZ; assay: as above
Method in brief: as §1

[3] = tested on: A431; assay: whole-cell filipin (free cholesterol) integrated intensity, Z-score; higher = more cholesterol staining
Method in brief: as §1

[4] = tested on: HeLa MZ; assay: as above
Method in brief: as §1

[5] = tested on: A431; assay: filipin (cholesterol) integrated intensity within LBPA endosomes, Z-score; higher = more cholesterol in LBPA endosomes
Method in brief: as §1

[6] = tested on: HeLa MZ; assay: as above
Method in brief: as §1

| SMILES | LBPA endosome anti-LBPA integrated intensity (z-score) [1] | LBPA endosome anti-LBPA integrated intensity (z-score) [2] | whole-cell filipin (z-score) [3] | whole-cell filipin (z-score) [4] | filipin (z-score) [5] | filipin (z-score) [6] |
| --- | --- | --- | --- | --- | --- | --- |
| CN(N=O)C(=O)N[C@@H](C=O)[C@@H](O)[C@H](O)[C@H](O)CO [Streptozotocin] | -0.585 | -0.52 | -0.71 | -0.525 | -0.474 | -0.51 |
| CN(C)CCOC(=O)COc1ccc(Cl)cc1 [Meclofenoxate hydrochloride] | -0.454 | -0.858 | -0.411 | -0.563 | -0.417 | -0.533 |
| CO/N=C(\C(=O)N[C@@H]1C(=O)N2C(C(=O)O)=C(C[N+]3(C)CCCC3)CS[C@H]12)c1csc(N)n1 [Cefepime hydrochloride] | -0.483 | -1.02 | -0.176 | -0.327 | -0.47 | -0.504 |
| N=C(N)NC(=O)c1nc(Cl)c(N)nc1N [Amiloride hydrochloride dihydrate] | -0.438 | -0.561 | -0.785 | -0.475 | -0.486 | -0.551 |
| CC(=O)CCCCn1c(=O)c2c(ncn2C)n(C)c1=O [Pentoxifylline] | -0.527 | -0.115 | -0.786 | -0.278 | -0.513 | -0.514 |
| COC1=C(OC)C(=O)C(CCCCCCCCCCO)=C(C)C1=O [Idebenone] | -0.691 | -0.73 | -0.893 | -0.402 | -0.585 | -0.582 |
| N=C(N=C(N)N)N1CCOCC1 [Moroxidine hydrochloride] | -0.598 | -1.32 | -1.06 | -0.892 | -0.527 | -0.669 |
| CC(=O)OCC(=O)[C@@]1(OC(C)=O)[C@@H](C)C[C@H]2[C@@H]3C[C@H](F)C4=CC(=O)C=C[C@]4(C)[C@@]3(F)[C@@H](O)C[C@@]21C [Diflorasone Diacetate] | -0.283 | -0.262 | -0.254 | -0.816 | -0.354 | -0.539 |
| CCCc1cc(C(N)=S)ccn1 [Prothionamide] | -0.257 | 0.224 | 0.0431 | -0.0396 | -0.301 | -0.377 |
| CCC(NC(C)C)C(O)c1ccc(O)c(O)c1 (stereo unspecified) [Isoetharine mesylate salt] | -0.174 | 0.0426 | 0.269 | -0.32 | -0.45 | -0.32 |
| NC1CCN(c2c(F)cc3c(=O)c(C(=O)O)cn(C4CC4)c3c2Cl)C1 (stereo unspecified) [Clinafloxacin] | -0.36 | 0.512 | -0.328 | -0.333 | -0.437 | -0.286 |
| NCc1ccccc1CC(=O)N[C@@H]1C(=O)N2C(C(=O)O)=C(CSc3nnnn3CC(=O)O)CS[C@H]12 [Ceforanide] | -0.318 | -0.0362 | -0.326 | -0.285 | -0.513 | -0.563 |
| CC(C)(C)NC[C@H](O)COc1nsnc1N1CCOCC1 [Timolol maleate salt] | -0.399 | -0.336 | -0.605 | -0.359 | -0.435 | -0.395 |
| CC/C(=C(\c1ccccc1)c1ccc(OCCN(C)C)cc1)c1ccccc1 [Tamoxifen citrate] | 2.11 | 0.441 | 0.819 | 0.438 | 2.05 | 2.47 |
| CC(=O)[C@H]1CC[C@H]2[C@@H]3CC=C4C[C@@H](O)CC[C@]4(C)[C@H]3CC[C@]12C [Pregnenolone] | 2.84 | 2.65 | 1.33 | 1.33 | 2.1 | 1.2 |
| CC(C)(C)NCC(O)COc1cccc2c1CC(O)C(O)C2 (stereo unspecified) [Nadolol] | -0.438 | 0.289 | -0.0909 | 0.44 | -0.44 | -0.157 |
| Cc1cc2cc3c(C)cc(=O)oc3c(C)c2o1 [Trioxsalen] | -0.317 | 0.147 | -0.465 | -0.318 | -0.425 | -0.476 |
| O=C1C(O)=C(O)C(=O)C(O)=C1O [Tetrahydroxy-1,4-quinone monohydrate] | -0.376 | 0.48 | -0.203 | -0.164 | -0.404 | -0.442 |
| CCOC(=O)[C@H](CCc1ccccc1)N[C@@H](C)C(=O)N1Cc2ccccc2C[C@H]1C(=O)O [Quinapril HCl] | -0.508 | -0.151 | -0.267 | -0.543 | -0.453 | -0.577 |
| Nc1ccc(O)c(C(=O)O)c1 [Mesalamine] | -0.0986 | 0.304 | 0.385 | 0.263 | -0.341 | -0.247 |
| NS(=O)(=O)c1cc(C(=O)O)c(NCc2ccco2)cc1Cl [Furosemide] | -0.539 | -0.705 | -0.993 | -0.823 | -0.572 | -0.492 |
| NS(=O)(=O)Cc1noc2ccccc12 [Zonisamide] | -0.257 | 0.173 | -0.0819 | 0.0656 | -0.385 | -0.275 |
| COC(=O)[C@@H]1[C@H]2C[C@H]3c4[nH]c5ccccc5c4CCN3C[C@@H]2CC[C@@H]1O [Yohimbine hydrochloride] | -0.468 | -0.264 | -0.685 | -0.575 | -0.434 | -0.333 |
| COc1ccccc1N1CCN(CCCCNC(=O)c2ccc3ccccc3c2)CC1 | 2.82 | 1.25 | 2.45 | 2.22 | 2.37 | 3.33 |
| Nc1nc(F)nc2c1ncn2[C@@H]1O[C@H](CO)[C@@H](O)[C@@H]1O [Fludarabine] | -0.338 | 1.27 | 0.904 | 1.82 | -0.372 | -0.595 |
| COc1ncnc(NS(=O)(=O)c2ccc(N)cc2)c1OC [Sulfadoxine] | -0.426 | -0.662 | 0.0314 | -0.436 | -0.379 | -0.505 |

| SMILES | LBPA endosome anti-LBPA integrated intensity (z-score) [1] | LBPA endosome anti-LBPA integrated intensity (z-score) [2] | whole-cell filipin (z-score) [3] | whole-cell filipin (z-score) [4] | filipin (z-score) [5] | filipin (z-score) [6] |
| --- | --- | --- | --- | --- | --- | --- |
| C[C@]12CCC(=O)C=C1CC[C@@H]1[C@@H]2C(=O)C[C@@]2(C)[C@H]1CC[C@]2(O)C(=O)CO [Cortisone] | -0.412 | 0.126 | -0.734 | -0.61 | -0.464 | -0.486 |
| CC[C@H](C)C(=O)O[C@H]1C[C@H](O)C=C2C=C[C@H](C)[C@H](CC[C@@H](O)C[C@@H](O)CC(=O)O)[C@H]21 [Pravastatin] | 1.48 | 0.0503 | -0.289 | -0.634 | 0.0167 | -0.441 |
| Clc1ccc2c(c1)C(N1CCNCC1)=Nc1ccccc1O2 [Amoxapine] | 3.32 | 0.828 | 0.789 | -0.797 | 2.56 | 1.55 |
| CCN1CCCC(OC(=O)C(c2ccccc2)c2ccccc2)C1 (stereo unspecified) [Piperidolate hydrochloride] | 1.4 | 1.47 | 1.77 | 1.11 | 1.7 | 0.861 |
| CCN(CC)CCOC(=O)C1(C2CCCCC2)CCCCC1 [Dicyclomine hydrochloride] | -0.0951 | 0.203 | 0.137 | -0.144 | 0.0207 | 0.0362 |
| OCC(O)CN1CCN(c2ccccc2)CC1 (racemic) [Dropropizine (R,S)] | -0.485 | -0.821 | -0.651 | -0.914 | -0.515 | -0.59 |
| NCc1ccc(S(N)(=O)=O)cc1 [Mafenide hydrochloride] | -0.472 | -0.546 | -0.682 | -0.536 | -0.471 | -0.44 |
| O=C1CN(/N=C/c2ccc(-c3ccc([N+](=O)[O-])cc3)o2)C(=O)N1 [Dantrolene sodium salt] | -0.554 | -0.147 | -1.1 | -0.944 | -0.655 | -0.686 |
| Cc1ccc(NC(=O)c2ccc(CN3CCN(C)CC3)cc2)cc1Nc1nccc(-c2cccnc2)n1 [Imatinib] | 3.97 | 1.01 | 2.96 | 3.48 | 4.02 | 3.74 |
| O=C(O)c1ccccc1C(=O)Nc1ccc(S(=O)(=O)Nc2nccs2)cc1 [Phthalylsulfathiazole] | -0.455 | -0.249 | -0.41 | -0.101 | -0.471 | -0.557 |
| COc1ccc2cc([C@H](C)C(=O)O)ccc2c1 [Naproxen] | -0.53 | -0.655 | -0.923 | -0.439 | -0.525 | -0.644 |
| OCCOCCN1CCN(C(c2ccccc2)c2ccc(Cl)cc2)CC1 (stereo unspecified) [Hydroxyzine dihydrochloride] | 0.255 | 0.53 | 0.266 | -0.465 | 0.492 | 0.489 |
| N=C(N)NC(=O)Cc1c(Cl)cccc1Cl [Guanfacine hydrochloride] | -0.503 | 0.0887 | -0.556 | 0.368 | -0.462 | 0.00861 |
| Cc1cc(-c2ccccc2)nnc1NCCN1CCOCC1 [Minaprine dihydrochloride] | -0.498 | -0.183 | -0.925 | -0.799 | -0.593 | -0.625 |
| CN(C)CCC=C1c2ccccc2C=Cc2ccccc21 [Cyclobenzaprine hydrochloride] | 2.59 | 2.51 | 1.71 | 0.233 | 2.57 | 2.22 |
| CC[C@@H](CO)NCCN[C@@H](CC)CO [Ethambutol dihydrochloride] | -0.297 | -0.0372 | -0.506 | -0.399 | -0.429 | -0.483 |
| Clc1ccc(C(Cn2ccnc2)OCc2ccsc2Cl)c(Cl)c1 (stereo unspecified) [Tioconazole] | -0.225 | 0.542 | -0.125 | -0.75 | -0.053 | -0.127 |
| CCCNC(C)C(=O)Nc1c(C)csc1C(=O)OC (stereo unspecified) [Articaine hydrochloride] | -0.511 | -1.09 | -0.0579 | -0.354 | -0.492 | -0.461 |
| O=C1C(CC[S+]([O-])c2ccccc2)C(=O)N(c2ccccc2)N1c1ccccc1 (stereo unspecified) [Sulfinpyrazone] | -0.368 | 0.025 | 0.303 | -0.59 | -0.319 | -0.446 |
| COc1ccc2[nH]c([S+]([O-])Cc3ncc(C)c(OC)c3C)nc2c1 (stereo unspecified) [Omeprazole] | -0.534 | -0.664 | -0.421 | -0.0929 | -0.508 | -0.373 |
| COc1ccc(C(=O)NCc2cccnc2)cc1C(=O)NCc1cccnc1 [Picotamide monohydrate] | -0.303 | -0.286 | -0.472 | -0.0549 | -0.457 | -0.612 |
| NS(=O)(=O)c1cc2c(cc1C(F)(F)F)NCNS2(=O)=O [Hydroflumethiazide] | -0.486 | -0.967 | -0.738 | -0.664 | -0.455 | -0.522 |
| O=C(c1ccccc1)c1ccc2n1CCC2C(=O)O (stereo unspecified) [Ketorolac tromethamine] | -0.483 | 0.0549 | -0.702 | -0.443 | -0.478 | -0.538 |
| CN1CCCN=C1/C=C/c1cccs1 [Pyrantel tartrate] | -0.533 | -0.181 | -0.934 | -1.12 | -0.565 | -0.677 |
| CCCCNc1c(C(=O)OCC)c(C)nc2c1cnn2CC [Tracazolate hydrochloride] | 0.273 | 1.37 | 0.113 | 1.2 | 0.00245 | 0.287 |

— the supplement of paper PMC6607015
